Screens deposited in PubChem by The Scripps Research Institute Molecular Screening Center.
GPR151 activ – human GPR151 activation; Q8TDV0; 650,000 tested, 1% active; PathHunter beta-arrestin GPR151 cells, luminescence; activation, % at 11.2 µM; in the data active = activation above about 4.9%;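 note: 0% = median of compound wells and 100% = cells with positive control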
FBW7 activator – activators of human E3 ligase FBW7; 650,000 tested, 0.13% active; AlphaScreen FBW7–phospho-cyclin E peptide binding, activator screen; Q969H0; normalized activity (activation), % at 26.1 µM; in the data active = normalized activity above about 1.9%;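 note: purified mutant Fbw7 with reduced substrate affinity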
MITF primary – inhibitors of human MITF. AlphaScreen MITF homodimerization, bead proximity signal. inhibition, % at 2.6 µM. 650,000 tested, 0.91% active. AID 1259374; in the data active = inhibition above about 50%;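 note: 0% = vehicle wells with protein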
Target sequence (O75030 whole entry, looked up): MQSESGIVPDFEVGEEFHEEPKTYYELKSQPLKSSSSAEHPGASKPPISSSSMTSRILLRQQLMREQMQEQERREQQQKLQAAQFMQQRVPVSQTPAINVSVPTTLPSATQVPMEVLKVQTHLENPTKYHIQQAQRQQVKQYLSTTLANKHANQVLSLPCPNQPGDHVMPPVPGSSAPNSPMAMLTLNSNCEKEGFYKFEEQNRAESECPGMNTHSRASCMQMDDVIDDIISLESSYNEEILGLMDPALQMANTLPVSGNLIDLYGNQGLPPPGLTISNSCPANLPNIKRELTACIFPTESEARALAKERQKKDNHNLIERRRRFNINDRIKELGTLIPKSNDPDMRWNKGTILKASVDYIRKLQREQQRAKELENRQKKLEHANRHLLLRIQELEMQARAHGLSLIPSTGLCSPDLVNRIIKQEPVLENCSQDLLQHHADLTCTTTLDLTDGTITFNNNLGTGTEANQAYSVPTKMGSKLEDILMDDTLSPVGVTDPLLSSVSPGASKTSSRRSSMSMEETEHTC
TEAD-YAP inh – TEAD-YAP interaction inhibition | HEK-TIYL cells, TEAD-Gal4/YAP UAS-luciferase luminescence | inhibition, % at 9.12 µM | 640,000 tested, 1.4% active | AID 1259422; in the data active = inhibition above about 32%;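 note: 0% = median of test compound wells and 100% = reference inhibitor wells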
Starred values were filed as active, the others as inactive; ! = repeats disagree. In the library only some 3.5% were active in any assay of this set; here they are far more common.

Screening CCN(CC)C(=O)Cn1cnc2sc(C(=O)Nc3cc(OC)ccc3OC)c(C)c2c1=O returned GPR151 activ 0, FBW7 activator 0, MITF primary 3 and TEAD-YAP inh 0.
For O=c1c(CN2CCc3ccccc3C2)coc2ccccc12 the results were GPR151 activ 1, FBW7 activator 0, MITF primary 31 and TEAD-YAP inh 34*.
For O=C(c1n[nH]c2c1CCCC2)n1ccnc1 the results were GPR151 activ 1, FBW7 activator 0, MITF primary 10 and TEAD-YAP inh 54*.
`CC(=O)Nc1nc(-c2ccc3c(c2)CCO3)cs1` gave GPR151 activ -2, FBW7 activator 0, MITF primary 5 and TEAD-YAP inh -57.
`NC(=O)c1ccc(N2CCN(S(=O)(=O)c3ccc4ccccc4c3)CC2)c([N+](=O)[O-])c1` gave GPR151 activ 3, FBW7 activator 0, MITF primary 4 and TEAD-YAP inh 45*.
Cc1nc(N2CCCCC2)c2c(C)c(C(=O)N3CCN(Cc4ccc5c(c4)OCO5)CC3)sc2n1 was read as GPR151 activ 0, FBW7 activator 0, MITF primary 13 and TEAD-YAP inh 18.
For Nc1ccccc1C(=O)NCCc1ccccc1 the results were GPR151 activ -5, FBW7 activator 0, MITF primary -6 and TEAD-YAP inh 63*.
Screening Oc1c(Br)cc(Br)c2cccnc12 returned GPR151 activ 0, FBW7 activator 0, MITF primary 21 and TEAD-YAP inh 8.
`COc1cccc(-n2c(O)c(C=NCCC3=CCCCC3)c(=O)[nH]c2=O)c1` gave GPR151 activ -1, FBW7 activator 0, MITF primary 0 and TEAD-YAP inh -13.
`O=C(c1ccc(-n2cccc2)cc1)N1CCN(Cc2csc(-c3ccccc3)n2)CC1` gave GPR151 activ 0, FBW7 activator -1, MITF primary 42 and TEAD-YAP inh 60*.
CCN1/C(=C/c2ccc3cc(OC)ccc3[n+]2CC)Sc2ccc(OC)cc21 was read as GPR151 activ 4, FBW7 activator -1, MITF primary 30 and TEAD-YAP inh 87*.
Screening Cc1nc(NCCc2ccccc2)cc(-c2ccc(F)cc2)n1 returned GPR151 activ -1, FBW7 activator 0, MITF primary -76 and TEAD-YAP inh -48.
Screening CCn1c2ccccc2c2cc(NC(=O)c3cc(OC)cc(OC)c3)ccc21 returned GPR151 activ -1, FBW7 activator 0, MITF primary 13 and TEAD-YAP inh 52*.
Screening CCCOc1ccc(OCCCNC(C)CC)cc1 (stereo not drawn) returned GPR151 activ 0, FBW7 activator 0, MITF primary 23 and TEAD-YAP inh 8.
Screening Fc1ccc(C2=NC3(CCCCC3)NC2=S)cc1 returned GPR151 activ 3, FBW7 activator 0, MITF primary -8 and TEAD-YAP inh 0.
`CCN1CCN(c2ncn(-c3ccc(Nc4nccc(-c5cccc(N6CCOCC6)c5)n4)cc3)n2)CC1` gave GPR151 activ 0, FBW7 activator 0, MITF primary 7 and TEAD-YAP inh 55*.
Screening CC(C)Oc1ccc2ccccc2c1/C=C/[N+](=O)[O-] returned GPR151 activ 0, FBW7 activator 0, MITF primary -9 and TEAD-YAP inh 36*.
`CC(C)C[C@@H]1NC(=O)[C@H]2CN(C(=O)c3ccc(Cl)cc3)CCN2C1=O` gave GPR151 activ 3, FBW7 activator 0, MITF primary 6 and TEAD-YAP inh -2.
COC(=O)C1=CN(Cc2ccc(OC)c(OC)c2)C=C(C(=O)OC)C1c1ccc(Br)cc1 was read as GPR151 activ -2, FBW7 activator 1.9*, MITF primary 4 and TEAD-YAP inh 3.
N#C/C(=C/c1ccc(OCC(N)=O)cc1)c1nc2ccccc2c(=O)[nH]1 was read as GPR151 activ 1, FBW7 activator 0, MITF primary 13 and TEAD-YAP inh -10.
`Fc1cc(-c2ccnc(Nc3ccc(-n4cnc(C(F)(F)F)n4)cc3)n2)cc(N2CCN(C3CC3)CC2)c1` gave GPR151 activ -1, FBW7 activator 0, MITF primary 13 and TEAD-YAP inh 9.
c1cncc(CNc2nc(NCc3nc4ccccc4[nH]3)c3ncn(-c4ccsc4)c3n2)c1 was read as GPR151 activ 1, FBW7 activator 0, MITF primary -8 and TEAD-YAP inh 86*.
`COc1ccc(C2CC(=O)n3c(nc4ccccc43)S2)cc1` (stereo not drawn) gave GPR151 activ 2, FBW7 activator 0, MITF primary -11 and TEAD-YAP inh 80*.
C/C(CC(=O)Nc1c(C)cc(C)cc1C)=N\NC(=O)c1ccccc1F was read as GPR151 activ 0, FBW7 activator 0, MITF primary -5 and TEAD-YAP inh -64.
c1ccc(CN2CCC(NCc3ccc(N4CCOCC4)cc3)CC2)cc1 was read as GPR151 activ 1, FBW7 activator 0, MITF primary 68* and TEAD-YAP inh -6.
CN(C)c1cccc(Nc2ccnc3c(-c4cccc(O)c4)cnn23)c1 was read as GPR151 activ 0, FBW7 activator 0, MITF primary 1 and TEAD-YAP inh 65*.
For COc1cccc(/C=N/NC(=O)c2ccccc2O)c1O the results were GPR151 activ -2, FBW7 activator -1, MITF primary 42 and TEAD-YAP inh 77*.
Screening CCOc1ccc(/C=C/C(=O)C2(C)COCOC2)cc1 returned GPR151 activ -1, FBW7 activator 1, MITF primary 14 and TEAD-YAP inh 4.
For Cc1ccc(C2=N/C(=C\c3ccc(OCc4ccccc4)cc3)C(=O)O2)cc1[N+](=O)[O-] the results were GPR151 activ -1, FBW7 activator 0, MITF primary 4 and TEAD-YAP inh 4.
Screening CC(C)(C)c1ccc(NC(=O)N2CCc3ccccc32)cc1 returned GPR151 activ -4, FBW7 activator 0, MITF primary 8 and TEAD-YAP inh 87*.
C=CCn1c(=NC(=O)c2cc(=O)c3ccccc3o2)sc2cc(S(N)(=O)=O)ccc21 was read as GPR151 activ 2, FBW7 activator 0, MITF primary 2 and TEAD-YAP inh 2.
CC1(Cc2cccc(F)c2)C(=O)Nc2ccc(-c3cccnc3)cc21 (stereo not drawn) was read as GPR151 activ 4, FBW7 activator 0, MITF primary 23 and TEAD-YAP inh 40*.
FC(F)(F)c1ccc(Cn2cnc3c(Nc4ccc(N5CCOCC5)cc4)nc(N4CCOCC4)nc32)cc1 was read as GPR151 activ 2, FBW7 activator 0, MITF primary 10 and TEAD-YAP inh -1.
For O=C(Nc1cc(Cl)ccc1O)c1ccc(N2C(=O)c3ccccc3C2=O)cc1 the results were GPR151 activ 1, FBW7 activator 0, MITF primary -18 and TEAD-YAP inh -19.
For O=C(CCl)NC(C1CCCCC1=O)C(Cl)(Cl)Cl (stereo not drawn) the results were GPR151 activ 0, FBW7 activator 0, MITF primary -17 and TEAD-YAP inh 42*.
`COc1ccccc1C(=O)NNc1nc2c(C)cccc2s1` gave GPR151 activ 1, FBW7 activator 0, MITF primary 0 and TEAD-YAP inh 33*.
